In PubChem BioAssay (NCI):
Compounds without any hit were thinned out: in the full panel of roughly 79,000, 15% have a hit. A number with no mark means an inactive call. Active and inactive are the calls of the source. Cut-off read from the data, not from the text of the source: active = growth inhibition above about 70%; inactive = the rest.

Experiment: NCI Yeast Anticancer Drug Screen. Data for the sgs1 strain (AID 173);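 note: 0% = growth of vehicle-only control cultures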
Conditions: S. cerevisiae sgs1 mutant, stronger effect = higher value
Method: Growth inhibition of yeast strains with defined genetic alterations is measured as a screen for potential anti-cancer activity. Selected strains with alterations in DNA damage repair or cell cycle control were exposed to compounds and growth inhibition was measured relative to vehicle treated controls. The strain used in this assay is sgs1

| Compound | growth inhibition (at 1.2 µM) [%] | growth inhibition (at 3.7 µM) [%] | growth inhibition (at 11.0 µM) [%] | growth inhibition (at 33.0 µM) | growth inhibition (at 100.0 µM) |
| --- | --- | --- | --- | --- | --- |
| CN(C)c1ccc(N=Nc2ccncc2)cc1 | 15 | 41 | 63 | 67% | 68% |
| O=Cc1ccc2c(c1)C(=O)c1ccccc1C2=O | -3 | -3 | 8 | 38% | 56% |
| Cc1ccc(NCCNCCO)c2c(=O)c3cc(O)ccc3sc12 | 15 | 35 | 43 | 48% | 91% (active) |
| CC(=O)OCC1OC2OC(=O)NC2C(OC(C)=O)C1OC(C)=O (stereo not given) | -3 | -3 | -2 | -1% | 0% |
| CC(NCCN(C)C)C1CCC2C3CCc4cc(O)ccc4C3CCC12C (stereo not given) | 3 | 9 | 42 | 87% (active) | 96% (active) |
| Cc1cccc(C(C)(C)C)c1NC(=O)C(C#N)C1=C(Cl)C(=O)c2ccccc2C1=O (stereo not given) | -2 | 9 | 45 | 98% (active) | 97% (active) |
| O=C(NCCCl)Sc1ccc(Cl)cc1 | 0 | 13 | 22 | 60% | 90% (active) |
| O=C1OC(C2=CC(=O)c3ccccc3C2=O)C(Cl)=C1Cl (stereo not given) | 4 | 13 | 48 | 79% (active) | 87% (active) |
